# Assay outcomes from PubChem.
# Only some compounds are listed: those with a hit (about 2.1% of all), similar ones and a draw of the others.
# TDP43 rescue: TDP-43 toxicity inhibition in yeast; TDP-43 expressing yeast growth rescue, BacTiter-Glo, 24 h; Potency, µM (doses to about 46.1 µM), for the others: at the top dose growth rescue (activation), usual class: activators; 410,000 compounds, 1.8% hits; note: % of control where 0% means no effect; nearly all actives have a fitted effect of over 50% in size
#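 Readout is BacTiter-Glo luminescence of cell growth, so inhibitors register as activators. TDP-43-expressing yeast at OD600=0.02 in galactose medium, after raffinose pregrowth to mid-log, were incubated with compound for 24 hr at 30 deg C.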
# Abeta rescue: A-beta toxicity reversal in yeast; 410,000 compounds, 0.063% hits; yeast expressing A-beta42, growth rescue, OD600, 48 h; response scale: 0% DMSO, 100% iron-clioquinol control; AID 1347071; Potency, µM (titrated, usually from 46.1 µM), most hits filed as activators; note: nearly all actives have a fitted effect of over 55% in size
#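 Yeast growth medium received pinned compounds, then yeast cells expressing toxic A-beta were added; plates incubated at 30 C for 48 hr. Growth read as absorbance at 600 nm, normalized to DMSO and equimolar FeCl3 plus clioquinol controls.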
# aSyn yeast inh: alpha-synuclein toxicity inhibition in yeast. Yeast expressing alpha-synuclein, growth rescue, BacTiter-Glo, 24 h. Potency, µM (series often up to 46.1 µM), for the others: at the top dose growth rescue (activation), most hits filed as activators. 370,000 compounds, 0.14% hits. AID 652106; note: % of control where 0% means no effect; nearly all actives have a fitted effect of over 65% in size
#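 Galactose-induced alpha-syn yeast (OD600=0.02, raffinose-pregrown) + pinned cpd, 24 hr, 30 deg C; growth by BacTiter-Glo luminescence. Growth restoration scores as activation.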
# FUS suppressor: rescues growth of FUS-expressing yeast | S. cerevisiae FUS-expressing, growth rescue, OD600, 24 h | Potency, µM (titrated, usually from 76.6 µM), hits mostly activators | 390,000 compounds, 0.24% hits | AID 1347120;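 note: plate controls were DMSO vehicle for no effect and reference control for full effect; nearly all actives have a fitted effect of over 55% in size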
#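 Compound concentration series was pinned onto galactose-induced FUS-expressing yeast seeded at OD 0.005. Plates sat 24hr at 30C; absorbance at 600 nm gave growth. DMSO served as background control.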
# * = called active by the depositor; i = inactive; ? = inconclusive; / = no result shown; [ ] = another dose, or the depositor's remark. Calls come from the whole dose curve; as a rule, active = well fitted curve in the direction sought with a large enough effect; inconclusive = small, poorly fitted or top-dose-only effect, or another doubt; inactive = no such curve, though single readings can be large; an effect the other way counts as inactive or inconclusive. Potency is the fitted concentration of half-maximal effect.
SMILES,TDP43 rescue,Abeta rescue,aSyn yeast inh,FUS suppressor
O=C(O)c1ccc(N2N=C(c3ccccc3)CC2c2ccccc2)cc1 (stereo not drawn),12.6µM*,i,0.0%,i
Cc1cc(C)cc(NC(=O)C2CCCN(c3nnc(-n4c(C)ccc4C)s3)C2)c1 (stereo not drawn),8.9%,i,/,i
Cc1cc(C)c(-c2csc(NC(=O)C3=COCCO3)n2)c(C)c1,?,i,-4.0%,i
Cn1nnnc1SCCCNCc1cc(Cl)ccc1OCc1ccccc1,0.0%[9.22 µM],i,/,i
COc1cccc(-c2cnc3c(NC=O)cc(-c4ccccc4)cn23)c1,?,i,-3.1%,i
Cc1ccc(C)c(Cn2c(=O)cc(C)c3c(C)nn(C)c32)c1,3.3%,i,/,i
O=S(=O)(c1ccc(Cl)cc1)c1nc(-c2cccc(Br)c2)oc1NCc1ccccc1,11.9%,i,/,i
O=C1C(Cl)=C(N2CCC(C(=O)O)CC2)C(=O)c2ccccc21,17.8µM*,i,-1.0%,i
O=CN1Cc2ccccc2-c2ccccc2C1,12.6µM*,i,18.1%,i
Cc1cc(=O)oc2c(C)c3occc3cc12,2.51µM*,?,?,i
Cc1ccccc1Nc1nnc(SCC(=O)Nc2ccccc2[N+](=O)[O-])s1,15.8µM*,i,5.2%,i
O=C(Nc1ccccc1Cl)c1cccs1,?,i,1.1%,i
CN(C)c1ccc(C=Nc2ccccc2C(N)=O)cc1,11.2µM*,i,-12.3%,i
O=C(NNc1nc2ccccc2s1)c1ccc(F)cc1,?,i,-5.1%,/
O=C(OCC#CCSc1nnc(-c2cccc3ccccc23)o1)c1cc(F)c(F)c(F)c1,/,/,/,i
Cc1nn(C)cc1CN(C)C(=O)CC12CC3CC(CC(C3)C1)C2,22.4µM*,i,-1.2%,/
COc1cccc(-c2cnc3c(NC=O)cc(-c4ccccc4Oc4ccccc4)cn23)c1,35.5µM*,i,?,?
COc1ccc(S(=O)(=O)n2oc(=O)cc2-c2ccccc2)cc1,?,i,9.8%,i
CSc1nc2ncc3c(n2n1)CC1c2ccccc2CCN1C3=O (stereo not drawn),15.8µM*,i,/,i
CCOC(=O)c1c(CSc2ccc(C)cc2)oc2ccc(O)cc12,22.4µM*,i,-12.7%,i
CCOC(=O)C1CCCN(C2CC(=O)N(c3ccc(C(C)C)cc3)C2=O)C1 (stereo not drawn),35.5µM*,i,5.6%,i
COc1ccc(CCNC(=O)C2CCC(CNS(=O)(=O)c3ccc(C)cc3)CC2)cc1OC (stereo not drawn),9.3%,i,/,i
COc1ccc(-c2nc(CNS(=O)(=O)c3ccc(F)cc3)cs2)cc1,23.5%,i,/,i
CCOc1ccc(C(=O)NCCc2sc(-c3ccc(C)cc3)nc2C)cc1,?,i,/,i
Cc1onc(-c2c(F)cccc2Cl)c1C(=O)c1ccccc1O,-29.6%,i,15.0%,i
SMILES,TDP43 rescue,Abeta rescue,aSyn yeast inh,FUS suppressor
CCCCCCCCCc1conc1C(=O)CP(=O)(OC)OC,35.5µM*,i,-4.1%,i
NC(=O)NOCc1ccc(Cl)cc1Cl,19.6%,i,0.0%,i
CCCCC/C=C/C1=CC(=O)C[C@H](c2ccc(OC)c(OC)c2)C1,35.5µM*,i,?,?
O=C1CC2(CCN(S(=O)(=O)c3ccccc3)CC2)Oc2ccccc21,20µM*,i,15.4%,i
O=C(NC1CCCC1)C1CSCCS(=O)(=O)N1Cc1ccc(F)cc1 (stereo not drawn),/,/,/,i
Cc1ccc(-n2cnc3cc(C(=O)NCc4ccccc4Cl)ccc32)c(C)c1,/,i,/,?
CC(=O)c1ccc(NC(=O)CCCSc2nc(-c3ccco3)cc(C(F)(F)F)n2)cc1,?,i,/,i
c1ccc2c(c1)OCC(c1csc3ncnc(N4CCCCC4)c13)O2 (stereo not drawn),-10.0%,i,-7.7%,i
CCSC1=NC2(CCCCC2)Nc2sc3c(c21)CCCC3,28.7%,i,2.8%,35.5µM*
FC(F)(F)c1cc(CCN2C(=S)NC[C@@H]2Cc2ccccc2)cc(C(F)(F)F)c1,22.4µM*,?,-22.4%,?
COc1cc2c(C#N)c(N3CCc4ccccc4C3)nc(N)c2c(N)n1,12.6µM*,i,6.4%,?
Cc1ccc(N2CCN(C(=O)c3ccc4c(Cl)c5c(nc4c3)CCCC5)CC2)c(C)c1,21.6%,i,/,i
CSc1ccc(-c2nc3cccc(C)n3c2Nc2ccc(Cl)cc2)cc1,?,i,/,?
Cc1ccc(C)c(S(=O)(=O)N2CCN(C(=O)Cc3sc(C)nc3-c3ccc(F)cc3)CC2)c1,18.0%,i,15.8µM*,/
N/C(=N/OC(=O)c1cccc([N+](=O)[O-])c1)c1cccc([N+](=O)[O-])c1,3.2%,i,-8.7%,i
O=C(c1cccs1)N1CCN(c2ccc(Cl)cc2)CC1,?,i,9.2%,i
O=C(/C=C/c1ccc(O)c(O)c1)OCCc1ccccc1,15.8µM*,i,5.17µM*,i
Cc1ccc(C(=O)N/C(=C\c2ccccc2)C(=O)NCc2cccnc2)cc1,2µM*,i,-7.8%,i
O=C(COC(=O)c1ccccc1O)NCC1COc2ccccc2O1 (stereo not drawn),16.2%,i,11.0%,/
Fc1ccc(Nc2nc3ccccc3n3cnnc23)c(F)c1,8.91µM*,i,/,i
COc1ccc(N(Cc2cccs2)C(=O)COc2ccc(C(C)C)cc2)cc1,-30.5%,i,/,i
COc1cc(/C=C(\C#N)C(N)=O)ccc1OS(=O)(=O)c1ccc(C)cc1,17.8µM*,i,-5.7%,i
O=C(OCc1cn(Cc2ccc(C(F)(F)F)cc2)nn1)N1CCOCC1,/,/,/,i
O=C1N[C@@H](Cc2ccccc2)COC(=O)[C@H](Cc2ccc(F)cc2)CC/C=C/C[C@@H]1CC(=O)N(CCO)Cc1ccccc1,0.0%,i,1.8%,?
COc1ccc(NC(=O)c2cc3c(=O)n(C)c4cc(Cl)ccc4c3s2)cc1Cl,13.4%,i,/,i
SMILES,TDP43 rescue,Abeta rescue,aSyn yeast inh,FUS suppressor
Cc1cc(C(=O)CSc2nnc(-c3ccncc3)n2-c2ccccc2)c(C)n1C,-6.2%,i,-8.8%,31.6µM*
CCCNC(=O)CNC(=S)N(Cc1ccccc1F)C1CCCCC1,?,i,13.4%,i
Cc1cccc(C)c1-n1nnnc1C1c2ccccc2OCC(=O)N1Cc1ccc(F)cc1 (stereo not drawn),/,/,/,i
Cc1cc(SCC(=O)c2ccc(O)c(O)c2)nc2ccccc12,22.4µM*,i,?,i
O=C1C=C(c2ccc(O)cc2)C[C@@H](c2ccc3c(c2)OCO3)C1,12.0%,i,6.4%,i
COC(=O)c1cccc(NC(=O)c2cccc([N+](=O)[O-])c2)c1,12.6µM*,i,-0.4%,i
